Screens (PubChem BioAssay)
TGFb inhibitor – qHTS for Inhibitors of TGF-b. HepG2 CAGA-GFP TGF-b/SMAD3 reporter, GFP fluorescence, 18 h; TGF-beta stimulated, 500 pg/mL final. Potency, µM (doses to about 46.1 µM), inactives show at the top dose activity, negative = inhibition, actives largely listed as inhibitors. hit rate 1.2% among 410,000; also: % is scaled to controls: 0 for no effect and ±100 for the full control effect; nearly all actives have a fitted effect of over 65% in size
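HEPG2 CAGA-GFP, 1000 cells/well; 2 h settle, 37 C; cpd via pin tool; TGF-b 500 pg/mL final; 18 h, 37 C; GFP imaging ex488/em500-530; %Activity normalised to -TGF-b and +DMSO controls; CRC fit, curve class.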
ATXN viability – Viability Counterscreen for Primary qHTS for Inhibitors of ATXN expression. S2 cells (HEK-293 line with an ATXN2-luciferase reporter) viability, CellTiter-Fluor protease fluorescence, 24 h. Potency, µM (doses to about 56.7 µM), actives largely listed as cytotoxic. hit rate 0.49% among 400,000; also: nearly all actives have a fitted effect of over 40% in size
RORg inh – qHTS for inhibitors of ROR gamma transcriptional activity; Nuclear receptor ROR-gamma (Mus musculus), P51450; Drosophila S2 Gal4-RORgamma UAS-luciferase reporter, 20 h; Potency, µM (doses to about 53.6 µM), for inactives: at the highest dose activity change, negative = inhibition, hits mostly inhibitors; hit rate 5.4% among 310,000; also: % is scaled to controls: 0 for no effect and ±100 for the full control effect; nearly all actives have a fitted effect of over 60% in size
Target sequence (P51450 whole entry, looked up, the tested form may be a part): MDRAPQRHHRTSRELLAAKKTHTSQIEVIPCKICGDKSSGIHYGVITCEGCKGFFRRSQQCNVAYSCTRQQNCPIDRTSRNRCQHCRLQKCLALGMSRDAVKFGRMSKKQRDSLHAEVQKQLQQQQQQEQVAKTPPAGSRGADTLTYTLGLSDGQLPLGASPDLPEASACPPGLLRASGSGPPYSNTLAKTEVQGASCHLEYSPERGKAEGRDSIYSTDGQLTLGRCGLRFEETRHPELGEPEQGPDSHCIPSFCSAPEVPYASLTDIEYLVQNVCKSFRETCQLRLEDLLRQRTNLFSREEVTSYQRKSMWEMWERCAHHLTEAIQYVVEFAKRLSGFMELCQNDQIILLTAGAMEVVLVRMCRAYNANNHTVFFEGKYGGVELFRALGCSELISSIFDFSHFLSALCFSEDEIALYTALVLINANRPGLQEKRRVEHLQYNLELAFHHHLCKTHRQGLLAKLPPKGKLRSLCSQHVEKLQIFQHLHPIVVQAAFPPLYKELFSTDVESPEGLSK
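ROR gamma transcriptional activity was tracked as Gal4-UAS luciferase output in stably transfected Drosophila Schneider cells, with compound added 1 hr before 700 uM copper sulfate induction and a 20 hr ambient-temperature incubation.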
VP16 counter – VP16 counterscreen qHTS for inhibitors of ROR gamma transcriptional activity; Drosophila S2 Gal4-VP16 UAS-luciferase, luminescence, 20 h; Potency, µM (series often up to 53.6 µM), for the others: top-dose activity, negative = inhibition, usual class: inhibitors; hit rate 3.5% among 310,000; AID 2546, 2010;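 also: Gal4-VP16 expression switched on by copper sulfate through the metallothionein promoter; % is scaled to controls: 0 for no effect and ±100 for the full control effect; nearly all actives have a fitted effect of over 50% in size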
HepG2 viability – qHTS for Inhibitors of TGF-b: Cytotox Counterscreen; HepG2 CAGA-GFP viability, ATP luminescence, 18 h; Potency, µM (top dose mostly 46.1 µM), for the others: top-dose activity change, negative = cytotoxicity, hits mostly cytotoxic; hit rate 0.76% among 410,000
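CellTiter-Glo luminescence gave cytotoxicity after 18 hours at 37 degrees C. The cells were HepG2 CAGA-GFP in 1% FBS DMEM, stimulated with 500 pg/mL TGF-beta after compound addition. %Activity was normalised to no-cell wells (complete cell-killing) and DMSO (no toxicity), and curves were fitted and classified.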
ATXN2 expr inh – Primary qHTS for Inhibitors of ATXN expression; HEK-293 ATXN2-luciferase reporter, luminescence, 24 h; Potency, µM (highest dose often 57 µM), for inactives: top-dose activity change, negative = inhibition, actives largely listed as inhibitors; hit rate 0.72% among 360,000; AID 1745845, 2022; also: % is scaled to controls: 0 for no effect and ±100 for the full control effect; nearly all actives have a fitted effect of over 55% in size
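qHTS (up to 57 uM final) was run with 24 h compound exposure of reporter cells at 37 °C. Each well was multiplexed: SteadyGlo luminescence measured ATXN2-luciferase expression after a fluorogenic Gly-Phe-AFC viability readout (25 uM final).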
The depositor's hits bear a star; i = inactive; u = inconclusive; x = no result shown. This is a sample that favours compounds with a hit; in the whole collection about 6.3% have one here. Calls follow the shape of the dose curve; as a rule, active = well fitted curve in the direction sought with a large enough effect; inconclusive = small, poorly fitted or top-dose-only effect, or another doubt; inactive = no such curve, though single readings can be large; an effect the other way counts as inactive or inconclusive. Potency is read from the fitted curve at half-maximal effect.

SMILES	TGFb inhibitor	ATXN viability	RORg inh	VP16 counter	HepG2 viability	ATXN2 expr inh
Cc1ccccc1C(=O)NC(=S)N(C)C1CCCCC1	9%	i	u	2.8µM*	-4%	28%
Cc1ccc(NC(=O)C2CCN(c3nc4ccccc4[nH]3)CC2)cc1Cl	-11%	x	x	x	-36%	x
O=C(C1CCCCC1)N(Cc1cccnc1)c1nc2c(F)cc(F)cc2s1	22µM*	x	x	x	-36%	x
CCC[C@@H]1C[C@@H](C(=O)N[C@@H]([C@H]2O[C@H](SC)[C@H](O)[C@@H](O)[C@H]2O)[C@H](C)Cl)N(C)C1	x	i	x	x	x	x
CC(C)C[C@@H]1NC(=O)[C@H](Cc2ccccc2)N(C)C(=O)[C@H](C)NC(=O)c2ccccc2NC(=O)[C@H](Cc2ccc(O)cc2)N(C)C1=O	-9%	i	14%	-10%	-19%	u
CCc1ccccc1NC(=S)NCCSc1ccc(Cl)cc1	u	i	1.1µM*	7.1µM*	4%	-18%
CCOc1ccc(-c2ccc(/C=C3/C(=N)N4C=CSC4=NC3=O)o2)c([N+](=O)[O-])c1	-4%	x	2.5µM*	3.5µM*	36%	25µM*
FC(F)(F)c1ccccc1Cc1c(-c2ccco2)nc2ccc(Cl)cn12	u	u	x	x	6.3µM*	-38%
O=C(NCC1CCN(Cc2ccc(F)cc2)CC1)C1CCCN(c2ncnc3c2nc2n3CCCCC2)C1 (configuration not stated)	13µM*	u	9%	-5%	-52%	x
Cc1ccc(CNC(=O)CSc2nnc(C)c3c(C)n(-c4ccccc4)nc23)cc1	u	i	x	x	-6%	-25%
Cc1ccc([N+](=O)[O-])cc1S(=O)(=O)N1CCNCC1	2%	i	3%	3%	3%	-5%
COC(=O)C1=C(CN2CCCc3ccccc32)NC(=O)NC1c1ccc(F)cc1 (configuration not stated)	u	u	1.4µM*	u	-6%	u
Fc1ccc(CNC(=S)NC2CCCCCC2)cc1	-28%	i	6.3µM*	11µM*	-46%	-8%
C/C=C/CC(C)C(O)C1C(=O)NC(CC)C(=O)N(C)CC(=O)N(C)C(CC(C)C)C(=O)NC(C(C)C)C(=O)N(C)C(CC(C)C)C(=O)NC(C)C(=O)NC(C)C(=O)N(C)C(CC(C)C)C(=O)N(C)C(CC(C)C)C(=O)N(C)C(C(C)C)C(=O)N1C (configuration not stated)	x	x	-1%	-19%	x	x
CCCCCC(=O)NN1C(=S)N(c2ccc(OC)cc2)C(=O)C1CC(=O)Nc1ccccc1 (configuration not stated)	0%	i	-21%	-8%	-19%	-15%
Cc1ccc2nc3c(c(Nc4ccc(C)c(C)c4)c2c1)CCC3	u	18µM*	x	x	-28%	u
CN(C)c1ccc(/C=N/Nc2nc3ccccc3o2)cc1	0%	i	6.3µM*	11µM*	-24%	u
O=C(Nc1ccn(CCCN2CCN(c3ccccc3)CC2)c(=O)n1)OCc1ccccc1	-17%	u	x	x	-25%	-29%
CNC(=O)c1cc(Oc2ccc(NC(=O)Nc3cc(C(C)(C)C)nn3-c3ccc4ncccc4c3)c(F)c2)ccn1	x	x	x	x	x	1.4µM*
CCOc1ccc(NS(=O)(=O)c2ccc3[nH]cc(C(=O)N(C)C4CCCCC4)c(=O)c3c2)cc1	4%	i	x	x	2%	14%
Nc1nonc1-n1nnc(C(=O)N/N=C/c2ccc(Br)cc2)c1CSC1=NCCS1	1%	u	-124%	u	3%	-1%
S=C(NCc1ccccn1)Nc1ccc(Cl)cc1Cl	12%	i	8.9µM*	13µM*	7%	48%
O=C(Nc1nccs1)c1ccccn1	-5%	i	2.5µM*	13µM*	-30%	-16%
CCC(=O)OCCNc1cc(Sc2nccn2C)c2nonc2c1[N+](=O)[O-]	11µM*	x	4.5µM*	4µM*	-124%	u
CC(NC(=O)C1CCN(C(=O)Nc2ccccc2)CC1)c1ccccc1 (configuration not stated)	6%	i	x	x	7%	2%
CC(=O)N1CCc2c(sc(NC(=O)CSc3ccccc3)c2-c2nc3ccccc3s2)C1	-22%	x	x	x	-7%	x
Cc1cc(NC(=O)/C=C/c2cccc(F)c2)n(-c2nc3ccccc3[nH]2)n1	-28%	i	1.6µM*	2.8µM*	-46%	4%
